This is a sample that favours compounds with a hit; in the whole collection about 6.7% have one here.
Tcruzi prolif: inhibitors of T. cruzi proliferation | T. cruzi beta-gal in NIH3T3, GalScreen luminescence, 90 h | inhibition, % at 8.34 µM | 77,000 tested, 5.9% active | AID 624255;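 active = mean inhibition above about 93%, with at least 55% of replicates each passing it, limit read from the data, passing the limit was not always enough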
C diff HTS: C. difficile growth inhibition | growth activity, negative = inhibition, % at 16 µg/mL (by protocol) | Clostridium difficile clinical isolate growth, OD600, 24 h; active compounds read low | AID 1259249 | 86,000 tested, 0.25% active;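 active = mean growth activity at or below -80% and every replicate also at or below -80%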;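 also: 0% = DMSO wells and -100% = levofloxacin 16 µg/mL wells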
Pf Dd2 growth: blocks growth of Plasmodium falciparum Dd2 parasites. P. falciparum Dd2 growth, SYBR Green, 72 h; active compounds read low. activity change, % at 10 µM. 94,000 tested, 2.3% active; in the data active = activity change below about -80%
* hit, by the source's call.

COc1ccc(NC(=O)N(C)C[C@H]2OCc3ccccc3-c3c(n(C)c4ccccc34)C(=O)N([C@H](C)CO)C[C@@H]2C)c(OC)c1 was read as Tcruzi prolif 30.0, C diff HTS 9.5 and Pf Dd2 growth -86.4*.
Screening CCC(=O)N(C)C[C@H]1Oc2cc(C#Cc3ccccc3)ccc2S(=O)(=O)N([C@@H](C)CO)C[C@@H]1C returned C diff HTS 1.2 and Pf Dd2 growth -82.9*.
`C[C@@H]1CN([C@@H](C)CO)S(=O)(=O)c2ccc(C#CC3CC3)cc2O[C@@H]1CN(C)Cc1cncnc1` gave Tcruzi prolif 73.8 and Pf Dd2 growth 15.8.
For COc1ccc(C#Cc2ccc3c(c2)[C@@H]2[C@@H](CCN2C(=O)C2CCC2)[C@H](CO)N3)cc1 the results were C diff HTS 50.6 and Pf Dd2 growth -87.0*.
Cc1noc(C)c1NC(=O)Nc1ccc2c(c1)C(=O)N([C@H](C)CO)C[C@@H](C)[C@@H](CN(C)C(=O)Nc1ccc(C(F)(F)F)cc1)OCCCC[C@@H](C)O2 was read as Tcruzi prolif 50.0, C diff HTS 7.1 and Pf Dd2 growth -87.2*.
For CS(=O)(=O)N1[C@H](C#N)[C@H](c2ccccc2-c2ccc(F)cc2)[C@H]1CO the results were C diff HTS -14.6 and Pf Dd2 growth -86.4*.
For COc1ccc(-c2ccc3c(c2)[C@H]2[C@H](CCN2C(=O)C2CCCC2)[C@H](CO)N3C)cc1 the results were C diff HTS -4.8 and Pf Dd2 growth -84.9*.
CNC[C@@H]1OCCCC[C@H](C)Oc2ccc(NC(=O)CCC(F)(F)F)cc2C(=O)N([C@H](C)CO)C[C@H]1C was read as Tcruzi prolif 43.3 and C diff HTS -1.2.
Screening C[C@H]1CN([C@@H](C)CO)C(=O)c2cc(C#Cc3cccnc3)cnc2O[C@@H]1CN(C)Cc1ccncc1 returned Tcruzi prolif 26.3, C diff HTS 7.4 and Pf Dd2 growth -62.1.
CN(C)C(=O)c1ccc(-c2cccc(-c3nc(C(=O)NC4CCCC4)cc4c3[C@@H](CCO)N([S@](=O)C(C)(C)C)C4)c2)cc1 was read as Tcruzi prolif 72.0 and Pf Dd2 growth -74.3.
`CCCNC(=O)N1CC2(C1)[C@@H](c1ccccc1)[C@@H](CO)N2C(=O)C1CC1` gave C diff HTS -5.8 and Pf Dd2 growth -5.1.
O=C(C1CCCC1)N1C[C@@H]2N[C@H](C1)C2c1ccc(-c2cccc(F)c2)cc1 (stereo partly drawn) was read as C diff HTS 39.3 and Pf Dd2 growth -65.1.
COc1ccccc1NC(=O)N(C)C[C@@H]1OCc2ccccc2-c2c(n(C)c3ccccc23)C(=O)N([C@H](C)CO)C[C@H]1C was read as Tcruzi prolif 76.2 and Pf Dd2 growth -38.9.
For C[C@@H]1CN([C@H](C)CO)C(=O)c2cc(NC(=O)Nc3ccc(C(F)(F)F)cc3)ccc2O[C@@H](C)CCCCO[C@@H]1CN(C)S(=O)(=O)c1ccc(F)cc1 the results were Tcruzi prolif 75.1 and Pf Dd2 growth -49.1.
`O=C(C[C@H]1C[C@@H]2c3cc(NC(=O)c4cccnc4)ccc3O[C@@H]2[C@H](CO)O1)NCc1cccc(F)c1` gave Tcruzi prolif -66.0, C diff HTS 0.9 and Pf Dd2 growth -5.9.
Screening Fc1cccc(CN2[C@@H]3CNC[C@H]2C3c2ccc(-c3ccncc3)cc2)c1 (stereo partly drawn) returned C diff HTS -7.1 and Pf Dd2 growth -9.0.
Screening CN(C)CCCNC(=O)C[C@H]1CC[C@H](NC(=O)Cc2cccnc2)[C@@H](CO)O1 returned Tcruzi prolif 10.4 and Pf Dd2 growth 11.3.
C[C@H]1CN([C@@H](C)CO)S(=O)(=O)c2ccc(C#CC3(O)CCCC3)cc2O[C@H]1CN(C)C(=O)c1ccccc1 was read as Tcruzi prolif 11.8, C diff HTS -2.2 and Pf Dd2 growth -46.4.
Screening COc1ccc(NC(=O)N(C)C[C@H]2OCc3ccccc3-c3c(n(C)c4ccccc34)C(=O)N([C@@H](C)CO)C[C@H]2C)c(OC)c1 returned Tcruzi prolif 56.6, C diff HTS -15.9 and Pf Dd2 growth -88.9*.
C/C=C/c1ccc2c(c1)O[C@H](CN(C)C(=O)c1ccc3c(c1)OCO3)[C@@H](C)CN([C@@H](C)CO)S2(=O)=O was read as Tcruzi prolif 49.7, C diff HTS -2.5 and Pf Dd2 growth -42.0.
`C[C@@H]1CN([C@H](C)CO)C(=O)c2cc(NC(=O)Nc3ccc4c(c3)OCO4)ccc2O[C@@H](C)CCCCO[C@H]1CN(C)Cc1ccc2c(c1)OCO2` gave Pf Dd2 growth -66.7.
`CNC[C@@H]1OCCCC[C@@H](C)Oc2ccc(NC(=O)Nc3ccc(C(F)(F)F)cc3)cc2C(=O)N([C@H](C)CO)C[C@@H]1C` gave Tcruzi prolif 4.8, C diff HTS 22.7 and Pf Dd2 growth 7.1.
For COc1ccc2c3c(n(C)c2c1)[C@@H](CO)N(Cc1ccc2c(c1)OCO2)CC31CCN(C(=O)C2CC2)CC1 the results were C diff HTS 0.1 and Pf Dd2 growth -75.1.
Screening CCCNC(=O)[C@@H]1[C@@H](CO)[C@@H]2Cn3c(ccc(-c4ccccc4)c3=O)[C@@H]2N1CC1CC1 returned Tcruzi prolif 72.4, C diff HTS -0.3 and Pf Dd2 growth 1.0.
`CO[C@H]1CN(C)C(=O)c2ccc(NC(=O)c3ccc(-c4ccccc4)cc3)cc2OC[C@@H](C)NC[C@H]1C` gave Tcruzi prolif 61.6 and Pf Dd2 growth -86.2*.
For COc1cccc(-c2ccc([C@@H]3[C@@H](CO)N4C(=O)CN(C(=O)CN5CCOCC5)C[C@H]34)cc2)c1 the results were C diff HTS -0.6 and Pf Dd2 growth 8.0.
For C[C@@H]1CCCCO[C@@H](CN(C)S(=O)(=O)c2ccc(Cl)cc2)[C@@H](C)CN([C@H](C)CO)C(=O)c2cc(NC(=O)Nc3ccc(C(F)(F)F)cc3)ccc2O1 the results were Tcruzi prolif 87.3, C diff HTS 18.7 and Pf Dd2 growth -85.6*.
For COc1cccc(-c2ccc3c(c2)[C@H]2[C@H](CCN2C(=O)C2CCCC2)[C@@H](CO)N3)c1 the results were C diff HTS 3.4 and Pf Dd2 growth -83.1*.
`CCC(=O)N(C)C[C@H]1Oc2cc(C3=CCCCC3)ccc2S(=O)(=O)N([C@@H](C)CO)C[C@H]1C` gave Tcruzi prolif 42.7 and Pf Dd2 growth 21.1.
For O=C(C1CCOCC1)N1C[C@H]2[C@@H](c3ccccc31)[C@H](CO)N2Cc1ccccc1 the results were Tcruzi prolif 23.5, C diff HTS 2.5 and Pf Dd2 growth 8.7.
O=C(C1CC1)N1CC2(C1)[C@H](c1ccccc1)[C@H](CO)N2Cc1cncnc1 was read as C diff HTS -4.6 and Pf Dd2 growth -18.8.
Screening C[C@@H]1CN([C@H](C)CO)C(=O)c2c(c3ccccc3n2C)-c2ccccc2CO[C@H]1CN(C)C(=O)Nc1ccccc1C(F)(F)F returned C diff HTS 19.4 and Pf Dd2 growth -44.7.
Screening O=C(Cc1ccccc1)N1CC[C@@H]2[C@H](CO)Nc3ccc(-c4ccc(F)cc4)cc3[C@@H]21 returned Tcruzi prolif -0.8, C diff HTS 41.4 and Pf Dd2 growth 29.6.
`C[C@@H]1CN([C@H](C)CO)C(=O)c2cc(NC(=O)Nc3ccc(C(F)(F)F)cc3)ccc2O[C@@H](C)CCCCO[C@@H]1CN(C)C(=O)Nc1cccc2ccccc12` gave Tcruzi prolif 76.0, C diff HTS 4.9 and Pf Dd2 growth -81.7*.

Screening results: PubChem BioAssay, Broad Institute
